PubChem BioAssay (NCI)
The panel holds about 83,000 compounds, 20% with a hit somewhere; the sample as a whole holds those more often.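 For each line, cells grew in 96-well plates with the test compound present at a single concentration for 48 hours.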 Values without a mark were called inactive. The source made the active and inactive calls. How the source made its calls: active means growth percent below 10; inactive means the rest.

Experiments:
Test in all cases: NCI-60 one-dose screen, 48 h (100 = growth as untreated, 0 = no growth, -100 = all killed)
DU-145 prostate = details: 10 µM unless noted
MALME-3M melanoma = details: 10 µM unless noted
MDA-MB-231 breast = details: 10 µM unless noted
RXF 393 renal = details: 10 µM unless noted
SF-268 CNS = details: 10 µM unless noted
SF-295 CNS = details: 10 µM unless noted
SF-539 CNS = details: 10 µM unless noted
UACC-257 melanoma = details: 10 µM
M14 melanoma = details: 10 µM unless noted
HCT-15 colon = details: 10 µM unless noted
HT29 colon = details: 10 µM unless noted
SNB-75 CNS = details: 10 µM unless noted
SNB-19 CNS = details: 10 µM unless noted
U251 CNS = details: 10 µM unless noted
PC-3 prostate = details: 10 µM unless noted
SK-MEL-5 melanoma = details: 10 µM unless noted
UACC-62 melanoma = details: 10 µM unless noted
LOX IMVI melanoma = details: 10 µM unless noted
SK-MEL-28 melanoma = details: 10 µM unless noted
K-562 leukemia = details: 10 µM unless noted

Compound | growth (DU-145 prostate) | growth (MALME-3M melanoma) | growth (MDA-MB-231 breast) | growth (RXF 393 renal) | growth (SF-268 CNS) | growth (SF-295 CNS) | growth (SF-539 CNS) | growth (UACC-257 melanoma) | growth (M14 melanoma) | growth (HCT-15 colon) | growth (HT29 colon) | growth (SNB-75 CNS) [%] | growth (SNB-19 CNS) | growth (U251 CNS) | growth (PC-3 prostate) | growth (SK-MEL-5 melanoma) | growth (UACC-62 melanoma) | growth (LOX IMVI melanoma) | growth (SK-MEL-28 melanoma) | growth (K-562 leukemia)
CCN1CCN(Cc2ccc(C(=O)Nc3nc4ccc(Oc5ccnc(C(=O)NC)c5)cc4s3)cc2C(F)(F)F)CC1 | 79.3% | -5.31% (active) | 52% | 25% | 78.1% | 35.1% | -42.2% (active) | -2.29% (active) | -4.9% (active) | 6.98% (active) | 3.42% (active) | 75.9 | 66.6% | 41.9% | 46.1% | 17.7% | 24.6% | -11.8% (active) | -66.5% (active) | –
C/C(=C(/c1ccc(O)cc1)c1ccc(OCCN2CCCCCC2)cc1)c1ccccc1 | 74.3% | 2.85% (active) | 43.1% | 26% | 71.3% | 44% | 10.7% | -27% (active) | -3.91% (active) | -20.7% (active) | -8.88% (active) | 71.2 | 64.3% | 41.2% | 44.1% | 58.4% | 56.9% | 5.39% (active) | 21% | –
C/C(Cc1ccc(Cl)cc1)=C(/c1ccccc1)c1ccc(OCCN)cc1 | 106% | 88.5% | 98.7% | 102% | 94.2% | 99.7% | 99.7% | 106% | 95.7% | 101% | 102% | 98.2 | 92.9% | 100% | 99% | 99.1% | 91.7% | 98% | 96% | –
COc1ccccc1N1CCN(C2=NN=C(c3cccc(Cl)c3)c3ccccc3C2)CC1 | 2.18% (active) | 44.9% | -3.39% (active) | – | 22.6% | 19.3% | -11.6% (active) | 56.3% | 6.83% (active) | 15.8% | -3.52% (active) | 19.7 | 41.2% | 20.7% | 23.5% | -6.03% (active) | 31.6% | 24.8% | 60.7% | 3.9% (active)
C=CCn1c(SCC(=O)Nc2cccc(C(=O)/C=C/c3ccccc3)c2)nc2ccccc2c1=O | 77.4% | 100% | 94.4% | 83.3% | 92% | 95.7% | 77.1% | 118% | 77.1% | 57.9% | 14.7% | 82.1 | 77.1% | 46.7% | 77.4% | 98.6% | 86.3% | 24.4% | 95.4% | –
O=S(=O)(Nc1ccc(-n2cnc3cc(-c4ccc(O)cc4)ccc32)cc1)C1CC1 | 95.3% | 98.5% | 84.3% | – | 83.3% | 90.1% | 71.8% | 98.2% | 96.6% | – | 98.9% | 51.3 | 83.6% | 74.6% | 83.4% | 88% | 73.8% | 116% | 94.2% | 59.8%
N#Cc1ccc(S(=O)(=O)Nc2ccc(-c3cnc(N)[nH]3)cc2)cc1 | 107% | 98% | 100% | 102% | 105% | 96.9% | 98.7% | 98.2% | 99.9% | 96.7% | 98.5% | 106 | 94.1% | 98.3% | 99% | 100% | 92.4% | 97.9% | 97.1% | –
CS(=O)(=O)c1nccc(-c2c(-c3ccc(F)c(OCCc4ccc(F)cc4)c3)nc3sccn23)n1 | -91.6% (active) | 91.7% | 1.19% (active) | 77.7% | 82.8% | 89% | 76.3% | -81.4% (active) | 83.9% | -0.659% (active) | 7.43% (active) | 67.8 | 0.358% (active) | 71.4% | -62.2% (active) | – | 57.9% | 51.5% | -71.5% (active) | –
COC(=O)c1nc(-c2ccc(C)cc2)oc1S(=O)(=O)N1CCN(c2oc(-c3ccccc3)nc2C#N)CC1 | 104% | 98.6% | 102% | 109% | 98% | 103% | 98.6% | 111% | 74% | 98.6% | 111% | 100 | 94.6% | 99.4% | 99% | 100% | 92% | 89.7% | 99.6% | –
COc1ccc(NC(=O)Cn2cc(CN3C(=O)c4ccc([N+](=O)[O-])cc4C3=O)nn2)cc1 | 113% | 101% | 91.4% | – | 109% | 113% | 100% | 97.7% | 108% | 98.2% | 109% | 73.9 | 93.6% | 100% | 98.6% | 102% | 91.3% | 97.7% | 110% | 98.1%
CC1(C)CC[C@]2(C(=O)N3CCCNCC3)CC[C@]3(C)C(=CC[C@@H]4[C@@]5(C)CCC(=O)C(C)(C)[C@@H]5CC[C@]43C)[C@H]2C1 | 108% | 110% | 106% | – | 102% | 104% | 97.2% | 105% | 110% | 103% | 102% | 124 | 98% | 100% | 88.2% | 102% | 89.6% | 97.2% | 104% | 96.8%
Cc1ccc(-c2nnc3sc(C4=Cc5ccccc5OC=C4)nn23)cc1 | 114% | 97.6% | 94.1% | – | 105% | 98.9% | 95.3% | 88.4% | 99.8% | 92.9% | 101% | 79.1 | 92.1% | 96.6% | 96.7% | 92.2% | 91.6% | 116% | 97.1% | 104%
COC(=O)[C@@]1(C)CC[C@]2(C)CC[C@]3(C)C(=CC(=O)[C@@H]4[C@@]5(C)Cc6c(n(CC#CCN7CCN(C)CC7)c7ccccc67)C(C)(C)[C@@H]5CC[C@]43C)[C@@H]2C1 | 54.5% | 115% | 67.2% | – | 86.6% | 85.9% | 91.5% | 106% | 90.6% | 2.6% (active) | 14.4% | 100 | 54.3% | 57.5% | 62.1% | – | 97.7% | -91.6% (active) | 105% | -5.29% (active)
C=C(C)C(=O)O[C@H]1C[C@@]2(C)OC(=CC2=O)/C(C)=C\[C@H]2OC(=O)C(=C)[C@H]12 | -3.72% (active) | 6.62% (active) | -33.3% (active) | -53.7% (active) | 7.51% (active) | 42.1% | -54.6% (active) | -26.3% (active) | -37% (active) | 1.22% (active) | 1.99% (active) | 33.3 | 49.1% | 6.75% (active) | -2.26% (active) | – | – | -58.6% (active) | – | –
COc1cc2c3c(n(CCCNC4CCCCC4)c(=O)c2cc1OC)-c1cc2c(cc1C3=O)OCO2 | -68.4% (active) | -46.9% (active) | -78.1% (active) | 76.6% | 70.1% | 66.1% | -85.5% (active) | 96.9% | 33% | -68.7% (active) | -69.2% (active) | 80.6 | 2.72% (active) | -91.1% (active) | -83.6% (active) | 97.2% | 81% | -76.7% (active) | 97% | –
COc1cnc2c(c1)C(=O)c1c-2n(CCCn2ccnc2)c(=O)c2cc(OC)c(OC)cc12 | -2.47% (active) | -51.4% (active) | -0.696% (active) | -10.5% (active) | 29.2% | -20.5% (active) | -35.2% (active) | – | -86.5% (active) | – | -56.1% (active) | 12.4 | 14.9% | -84.8% (active) | -54.9% (active) | -28.4% (active) | -11% (active) | -51.5% (active) | 45.5% | –
